HepG2 tox-1 – kills HepG2 cells in TGF-b inhibitor counter-screen. HepG2 CAGA-GFP viability, ATP luminescence, 18 h. Potency, µM (highest dose often 46.1 µM), for inactives: at the top dose activity change, negative = cytotoxicity, usual class: cytotoxic. 410,000 compounds, 0.76% hits
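CellTiter-Glo luminescence gave cytotoxicity after 18 hours at 37 degrees C. The cells were HepG2 CAGA-GFP in 1% FBS DMEM, stimulated with 500 pg/mL TGF-beta after compound addition. %Activity was normalised to no-cell wells (complete cell-killing) and DMSO (no toxicity), and curves were fitted and classified.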
HT1080 IDH1KD tx – toxicity to HT-1080 IDH1 knockdown cells (counter line); HT-1080 IDH1 knockdown viability, ATP luminescence, 48 h; Potency, µM (series often up to 46.1 µM), without a hit: at the top dose activity, negative = toxicity, hits mostly cytotoxic; 360,000 compounds, 2% hits; AID 686971;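 also: 0% = DMSO wells and -100% = cell-free medium wells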
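In this qHTS, HT-1080 cells depleted of IDH1 are exposed for 48 h at 37 °C to compound titrations. Toxicity is scored from CellTiter-Glo luminescence, with DMSO as full viability and medium alone as none.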
TGFb SMAD3 inh – TGF-b pathway inhibition | HepG2 CAGA-GFP TGF-b/SMAD3 reporter, GFP fluorescence, 18 h; TGF-beta stimulated, 500 pg/mL final | Potency, µM (highest dose often 46.1 µM), for the others: top-dose activity, negative = inhibition, hits mostly inhibitors | 410,000 compounds, 1.2% hits | AID 588855; also: % is scaled to controls: 0 for no effect and ±100 for the full control effect; nearly all actives have a fitted effect of over 65% in size
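Cell-based qHTS in HEPG2 carrying a CAGA-GFP Smad reporter; compounds added before 500 pg/mL final TGF-beta, 18 h incubation at 37 degrees C, GFP fluorescence quantified per cell by imaging cytometry.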
TDP1 cell noCPT – qHTS for Inhibitors of human tyrosyl-DNA phosphodiesterase 1 (TDP1): qHTS in cells in absence of CPT; DT40 Tdp1-/- hTDP1 cells, no CPT, ATP luminescence, 48 h; Potency, µM (series often up to 46.2 µM), for inactives: at the highest dose activity change, negative = growth inhibition, usual class: inhibitors; 420,000 compounds, 15% hits; also: % is scaled to controls: 0 for no effect and ±100 for the full control effect; nearly all actives have a fitted effect of over 55% in size
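Cells were dispensed at 400 per well, compounds added by pin tool, plates incubated ≥48 hr at 37 °C, then CellTiter-Glo added for 30 min at room temperature before luminescence reading. Line: DT40 Tdp1-/- complemented with hTDP1; camptothecin omitted.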
TDP1 cell CPT – DT40-hTDP1 cell growth loss with CPT; AID 686979; 420,000 compounds, 12% hits; chicken DT40 Tdp1-/-;hTDP1 cells + 20 nM CPT, ATP luminescence, 48 h; Potency, µM (series often up to 46.2 µM), without a hit: at the highest dose activity change, negative = growth inhibition, hits mostly inhibitors; also: % is scaled to controls: 0 for no effect and ±100 for the full control effect; nearly all actives have a fitted effect of over 55% in size
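Chicken DT40 Tdp1-/- cells complemented with human TDP1, 400 cells/well, exposed to compounds plus 20 nM camptothecin for at least 48 h at 37 C; viability read as ATP content by CellTiter-Glo luminescence.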
HT1080NT lethal – kills 2HG-producing HT-1080-NT fibrosarcoma cells; Potency, µM (titrated, usually from 46.1 µM), for the others: top-dose activity, negative = less viability, hits mostly cytotoxic; HT-1080-NT fibrosarcoma viability, CellTiter-Glo ATP luminescence, 48 h; AID 686970; 360,000 compounds, 1.6% hits;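 also: NT is the 2HG producing partner of a matched IDH1 knockdown line; 0% = DMSO-treated cells and -100% = media-only wells without cells; nearly all actives have a fitted effect of over 55% in size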
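750 cells/well, RPMI + 5% FBS; 2 h settle, compound pin-transfer, 48 h at 37 degrees C. CellTiter-Glo 10 min RT, luminescence. Normalized to DMSO and media-only wells.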
TGFb confirm – confirmation of TGF-b signaling inhibitors in HepG2 reporter cells | shares compounds with TGFb SMAD3 inh | HepG2 CAGA-GFP TGF-b reporter, GFP fluorescence, 18 h; cells stimulated with TGF-beta, 500 pg/mL | Potency, µM (titrated, usually from 46.1 µM), for inactives: at the top dose activity, negative = inhibition, hits mostly inhibitors | 1,600 compounds, 63% hits | AID 720534; also: % is scaled to controls: 0 for no effect and ±100 for the full control effect; nearly all actives have a fitted effect of over 65% in size
HepG2 tox-2 – counter-screen for TGF-b inhibitors: cytotoxicity in HepG2 cells; shares compounds with TGFb SMAD3 inh; HepG2 CAGA-GFP viability, ATP luminescence, 18 h; cells stimulated with TGF-beta, 500 pg/mL; Potency, µM (top dose mostly 46.1 µM), without a hit: top-dose activity, negative = cytotoxicity, usual class: inhibitors; 1,600 compounds, 27% hits; AID 720535; also: % is scaled to controls: 0 for no effect and ±100 for the full control effect; nearly all actives have a fitted effect of over 70% in size
CCL64 TGFb inh – blocks TGF-b signaling in CCL64 reporter cells; shares compounds with TGFb SMAD3 inh; CCL64 CAGA-GFP reporter, TGF-b stimulated, GFP fluorescence, 18 h; Potency, µM (doses to about 46.1 µM), for the others: at the highest dose activity, negative = inhibition, hits mostly inhibitors; 1,600 compounds, 41% hits; also: nearly all actives have a fitted effect of over 65% in size
TGFb COP inh – TGF-b inhibition validated with COP promoter; shares compounds with TGFb SMAD3 inh; HepG2 COP-GFP TGF-b reporter, GFP fluorescence, 18 h; cells stimulated by added recombinant TGF-beta; Potency, µM (top dose mostly 46.1 µM), for inactives: at the top dose activity, negative = inhibition, usual class: inhibitors; 1,600 compounds, 3% hits; AID 720537; also: nearly all actives have a fitted effect of over 70% in size
Active calls of the source: *; u = inconclusive; x = no result given; [ ] = dose if it differs, or a comment. An excerpt weighted towards active compounds, which were near 17% of everything screened. Calls follow the shape of the dose curve; as a rule, active = well fitted curve in the direction sought with a large enough effect; inconclusive = small, poorly fitted or top-dose-only effect, or another doubt; inactive = no such curve, though single readings can be large; an effect the other way counts as inactive or inconclusive. Potency is read from the fitted curve at half-maximal effect.

SMILES	HepG2 tox-1	HT1080 IDH1KD tx	TGFb SMAD3 inh	TDP1 cell noCPT	TDP1 cell CPT	HT1080NT lethal	TGFb confirm	HepG2 tox-2	CCL64 TGFb inh	TGFb COP inh
O=C1NCN(c2ccccc2)C12CCN(C(CCc1ccccc1)c1nnnn1Cc1ccccc1)CC2 (configuration not stated)	-1%	u	18µM*	u	u	u	15µM*	u	12µM*	76%
Cc1oc2ccc(O)c(CN3CCCCCC3)c2c1C(=O)Nc1cccc(Cl)c1C	-18%	x	u	5.8µM*	3.7µM*	x	x	x	x	x
Cc1cccc(-c2nn3c(=O)cc(CN4CCN(C(=O)COc5ccc(Cl)cc5)CC4)nc3s2)c1	-16%	x	u	u	u	x	x	x	x	x
COc1ccc(NC(=O)N2CC[C@@]3(CCCN(C(=O)Oc4ccccc4)C3)C2)cc1	x	x	x	-2%	8%	x	x	x	x	x
CC(C)NCC(O)c1ccc(N)c(C#N)c1 (configuration not stated)	x	x	x	-1%[92.5 µM]	-9%[92.5 µM]	x	x	x	x	x
CCCCn1c(C)c(C(=O)O)c2cc(OC)ccc21	-10%	10%	21%	-9%	-30%	5%	x	x	x	x
CC1(C)C(O)CC(O)[C@]2(C)C1CC(O)[C@]1(C)C2CC[C@@]2(C)C(c3ccoc3)OC(=O)C3O[C@]312 (some centres not stated)	x	x	x	-21%	u	x	x	x	x	x
CC(=O)OC1=CC[C@H]2[C@@H]3CC[C@H]4C[C@H](OC(C)=O)[C@@H](OC(C)=O)C[C@]4(C)[C@H]3CC[C@]12C	4%	-1%	-1%	12µM*	15µM*	29%	x	x	x	x
COc1cc2c(ccc3c4cc(OC)c(OC)cc4c[n+](C)c23)cc1O	6%	u	-1%	1.2µM*	1.3µM*	-25%	x	x	x	x
O=C(Oc1c(Br)cc(Br)c2cccnc12)N1CCCCC1	-19%	-20%	-15%	u	23µM*	-15%	x	x	x	x
CCCOc1ccc(CSc2nc3ccccc3[nH]2)cc1	-46%	11µM*	10µM*	8.2µM*	8.2µM*	u	-15%	u	u	4%
Cc1cccc(Cc2cnc(NC(=O)c3ccc4c(c3)CC(c3ccccc3)OC4=O)s2)c1 (configuration not stated)	-2%	x	-17%	21µM*	26µM*	x	x	x	x	x
O=C1NCN(c2ccccc2)C12CCN(C(c1cc3ccccc3o1)c1nnnn1Cc1ccccc1)CC2 (configuration not stated)	0%	u	14µM*	u	u	u	21µM*	-20%	15µM*	5%
CC1=CC(C)CC(C)OC(=O)CC(c2ccc(O)cc2)NC(=O)C(Cc2c(Br)[nH]c3ccccc23)N(C)C(=O)C(C)NC(=O)C(C)C1 (configuration not stated)	-8%	0.052µM*	16µM*	0.015µM*	0.026µM*	1.3µM*	u	u	0.26µM*	79%
O=[N+]([O-])c1ccc(N(CCO)CCO)c2c1no[n+]2[O-]	-115%	5.8µM*	7.1µM*	0.16µM*	0.092µM*	8.2µM*	10µM*	13µM*	12µM*	u
Cc1ccc(Cn2nc(C(=O)Nc3ccc(Br)cc3)cc2C)cc1	-17%	u	u	12µM*	u	-6%	x	x	x	x
COc1cccc(-c2nn(Cc3ccccc3)cc2C(=O)O)c1	-7%	14%	0%	2%	15%	7%	x	x	x	x
COc1ccccc1CCNC1CCCC(C)C1 (configuration not stated)	-5%	0%	-12%	u	-2%	0%	x	x	x	x
C[C@@]12CCC(OS(=O)(=O)O)C[C@@H]1CCC1C2CC[C@]2(C)C(=O)CCC12 (some centres not stated)	x	x	x	2%	-2%	x	x	x	x	x
COC(=O)C1=C(c2ccc(Cl)c(C(F)(F)F)c2)C[C@@H]2CC[C@H]1N2C(=O)NCCO	-6%	25%	-6%	-29%	-19%	5%	x	x	x	x
NC(=O)c1c(Br)n(C2OC(CO)C(O)C2O)c2ncnc(N)c12 (configuration not stated)	-18%	7.3µM*	1.4µM*	1.8µM*	2.1µM*	u	2.1µM*	u	u	20%
